The results in this text go back to PubChem BioAssay (NCATS).

The structures appear in SMILES notation. Inconclusive results are not listed. A call without a number means that no potency is given here. Active and inactive are the calls of the source. Unless noted, the call rests on the fitted dose curve; in most records, active means well fitted curve in either direction with a large enough effect (not every such curve was filed as active); inconclusive means small, poorly fitted or top-dose-only effect, or another doubt; inactive means flat fitted curve, though single readings scatter.

The target in experiment [1] is Mitogen-activated protein kinase 10 (Mus musculus) (UniProt Q61831). The experiment can be described thus: JNK3 AlphaScreen Assay (AID 530).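 Further: kinase came from lysate of stimulated human HepG2 cells; signal reports phosphorylation of biotinylated GST-cJun 1-79 at Ser73 with 10 µM ATP; series mostly up to about 57 µM.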 The procedure, abridged:
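HepG2 lysate (IL-1b/TNFa pre-activated) + biotin-GST-cJun 1-79 + anti-pSer73 cJun; cpd titration, 15 min RT; ATP 10 uM start; Tris pH 7.6, MgCl2, DTT, vanadate; beads in EDTA buffer; AlphaScreen.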

For experiment [2], the target named is 3',5'-cyclic-AMP phosphodiesterase 4B (Homo sapiens) (UniProt Q07343). Description: qHTS Assay for Inhibitors of PDE-IV (AID 607; active means well fitted activation curve with a large enough effect in the main read-out, with a control signal flat, not every such curve was filed as active). The procedure, abridged: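 The readout is membrane depolarisation from a cAMP-sensing CNG channel, detected with a potential dye at ex 535/em 590. Cells were HEK293-derived (endogenous PDE-IV) at 1000 cells/well, titrated up to 22.9 uM final.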
Sequence of 3',5'-cyclic-AMP phosphodiesterase 4B (Homo sapiens) (Q07343 whole entry, looked up): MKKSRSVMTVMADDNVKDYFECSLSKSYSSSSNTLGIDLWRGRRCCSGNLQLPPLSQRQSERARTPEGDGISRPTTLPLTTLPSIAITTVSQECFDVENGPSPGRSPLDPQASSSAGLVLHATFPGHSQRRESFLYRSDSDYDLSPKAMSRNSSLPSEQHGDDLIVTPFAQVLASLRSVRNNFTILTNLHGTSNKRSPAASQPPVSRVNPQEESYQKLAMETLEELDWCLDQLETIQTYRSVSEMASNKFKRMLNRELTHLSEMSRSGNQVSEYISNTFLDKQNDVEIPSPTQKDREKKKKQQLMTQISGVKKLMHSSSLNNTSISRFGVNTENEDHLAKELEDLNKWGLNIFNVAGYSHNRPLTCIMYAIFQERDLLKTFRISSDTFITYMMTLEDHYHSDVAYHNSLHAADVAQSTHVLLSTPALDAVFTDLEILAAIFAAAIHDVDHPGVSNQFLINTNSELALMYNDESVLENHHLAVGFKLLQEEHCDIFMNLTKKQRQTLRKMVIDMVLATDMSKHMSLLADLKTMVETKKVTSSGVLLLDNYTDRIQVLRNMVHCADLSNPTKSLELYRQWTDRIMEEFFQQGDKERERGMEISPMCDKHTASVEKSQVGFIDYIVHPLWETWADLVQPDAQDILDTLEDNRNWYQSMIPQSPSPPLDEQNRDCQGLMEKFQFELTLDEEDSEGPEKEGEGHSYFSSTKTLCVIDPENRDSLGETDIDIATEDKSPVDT

Experiment [3] addresses Cytochrome P450 3A4 (Homo sapiens) (UniProt P08684). The experiment can be described thus: qHTS Assay for Activators of Cytochrome P450 3A4 (AID 885; active means well fitted curve in the direction sought with a large enough effect; an effect the other way counts as inactive or inconclusive; further: nearly all actives have a fitted effect of over 65% in size). The procedure, abridged:
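Activators are scored by enhanced luminescence from CYP3A4 conversion of luciferin-PPXE (25uM, equal to KM) to luciferin, after 60 min at RT with an NADPH-regenerating system.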

For experiment [4], the target named is Cytochrome P450 2C19 (Homo sapiens) (UniProt P33261). Description: qHTS Assay for Inhibitors and Substrates of Cytochrome P450 2C19 (AID 899; active means well fitted curve in the direction sought with a large enough effect; an effect the other way counts as inactive or inconclusive; further: potency means the concentration at half of the fitted maximal effect; nearly all actives have a fitted effect of over 60% in size). The procedure, abridged:
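Luminescent read-out of luciferin formed from Luciferin-H EGE (10uM, equal to KM). Enzyme 5nM in 50mM KPO4; compound added, 10 min at 37C, then NADPH regenerating system for 60 min at 37C. Full inhibition defined by 57uM ketoconazole.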

For experiment [5], the target named is Cytochrome P450 2C9 (Homo sapiens) (UniProt P11712). Description: qHTS Assay for Inhibitors and Substrates of Cytochrome P450 2C9 (AID 883; active means well fitted curve in the direction sought with a large enough effect; an effect the other way counts as inactive or inconclusive; further: potency means the concentration at half of the fitted maximal effect; nearly all actives have a fitted effect of over 60% in size). The procedure, abridged:
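10nM CYP2C9 + 100uM Luciferin-H (=KM), 25mM KPO4; cpd 10 min 37C; NADPH regen, 60 min 37C; stop/detect with P450 Glo-Buffer 20 min; luminescence. Norm. to 57uM sulphaphenazole as full inhibition.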

The target in experiment [6] is Cytochrome P450 3A4 (Homo sapiens) (UniProt P08684). Description: qHTS Assay for Inhibitors and Substrates of Cytochrome P450 3A4 (AID 884; active means well fitted curve in the direction sought with a large enough effect; an effect the other way counts as inactive or inconclusive; further: nearly all actives have a fitted effect of over 50% in size; further: potency means the concentration at half of the fitted maximal effect). The procedure, abridged: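 Luminescent readout of luciferin produced by CYP3A4 (20 nM) dealkylation of Luciferin-PPXE, 25 uM (its KM). NADPH-driven reaction ran 60 min at RT after 10 min compound preincubation; data scaled to 57 uM ketoconazole as 100% inhibition.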
Sequence of Cytochrome P450 3A4 (Homo sapiens) (P08684 whole entry, looked up): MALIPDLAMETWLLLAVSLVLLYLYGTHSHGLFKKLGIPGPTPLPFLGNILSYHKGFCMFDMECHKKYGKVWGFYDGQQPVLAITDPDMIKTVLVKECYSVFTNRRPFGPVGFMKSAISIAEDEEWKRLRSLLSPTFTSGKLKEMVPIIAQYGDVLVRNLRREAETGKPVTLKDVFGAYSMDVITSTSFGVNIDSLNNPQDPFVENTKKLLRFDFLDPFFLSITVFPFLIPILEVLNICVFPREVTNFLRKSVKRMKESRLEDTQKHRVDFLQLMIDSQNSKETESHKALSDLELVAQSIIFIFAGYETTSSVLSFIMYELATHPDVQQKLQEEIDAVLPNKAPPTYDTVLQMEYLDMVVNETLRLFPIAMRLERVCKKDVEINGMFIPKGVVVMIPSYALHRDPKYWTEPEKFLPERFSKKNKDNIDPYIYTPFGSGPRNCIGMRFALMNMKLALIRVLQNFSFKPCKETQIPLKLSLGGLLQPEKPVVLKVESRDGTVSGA

Sequence of Cytochrome P450 2C19 (Homo sapiens) (P33261 whole entry, looked up): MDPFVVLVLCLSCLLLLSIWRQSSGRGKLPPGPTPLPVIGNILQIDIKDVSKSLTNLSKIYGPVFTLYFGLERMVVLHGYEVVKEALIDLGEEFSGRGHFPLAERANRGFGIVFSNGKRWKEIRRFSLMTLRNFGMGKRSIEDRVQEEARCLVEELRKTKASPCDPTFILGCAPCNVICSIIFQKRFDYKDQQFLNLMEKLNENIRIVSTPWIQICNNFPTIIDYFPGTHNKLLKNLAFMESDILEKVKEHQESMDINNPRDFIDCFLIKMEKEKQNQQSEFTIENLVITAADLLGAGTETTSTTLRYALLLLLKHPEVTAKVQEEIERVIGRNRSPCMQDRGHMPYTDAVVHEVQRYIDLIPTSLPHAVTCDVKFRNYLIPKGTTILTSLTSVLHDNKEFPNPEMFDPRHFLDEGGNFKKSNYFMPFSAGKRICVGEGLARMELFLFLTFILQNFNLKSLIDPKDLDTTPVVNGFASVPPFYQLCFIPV
Sequence of Cytochrome P450 2C9 (Homo sapiens) (P11712 whole entry, looked up): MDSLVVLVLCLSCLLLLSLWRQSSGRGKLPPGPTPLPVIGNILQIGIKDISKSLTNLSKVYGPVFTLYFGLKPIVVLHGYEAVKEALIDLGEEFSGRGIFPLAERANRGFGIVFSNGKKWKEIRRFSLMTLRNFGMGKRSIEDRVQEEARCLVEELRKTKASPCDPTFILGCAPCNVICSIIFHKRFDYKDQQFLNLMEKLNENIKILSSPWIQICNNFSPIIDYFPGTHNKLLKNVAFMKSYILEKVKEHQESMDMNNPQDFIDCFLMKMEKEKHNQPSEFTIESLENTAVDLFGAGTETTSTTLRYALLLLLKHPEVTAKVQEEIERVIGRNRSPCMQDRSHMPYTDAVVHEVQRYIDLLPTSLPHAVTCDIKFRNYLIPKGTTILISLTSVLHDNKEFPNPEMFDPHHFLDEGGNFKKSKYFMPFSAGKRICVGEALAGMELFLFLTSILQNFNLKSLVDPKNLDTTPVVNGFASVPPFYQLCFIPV

In the case of `COC(=O)[C@@]1(Cc2ccc(OC)cc2)[C@H]2c3cc(C(=O)N(C)C)n(CCc4c[nH]c5ccc(O)cc45)c3C[C@H]2CN1C(=O)c1ccccc1`, the compound was called inactive in experiment [1] and in experiment [2].

For `COC(=O)[C@@]1(Cc2ccc(OC)cc2)[C@H]2c3cc(C(=O)N(C)C)n(C)c3C[C@H]2CN1C(=O)c1ccccc1`, the call in experiment [1] and in experiment [2] was inactive.

In the case of `C[C@@H](C(=O)Nc1ccc2ccccc2c1)[C@@H]1C[C@@]1(C)[C@@H](NC(=O)c1ccccc1)c1ccccc1`, the result in experiment [1] and in experiment [2] was inactive.

For `CC(C)c1ccc2c([Si](C)(C)C)c3c(nc2c1)-c1cccc(=O)n1C3`, the compound was called inactive in experiment [1] and in experiment [2].

In the case of `COC(=O)[C@@]1(Cc2ccc(OC)cc2)[C@H]2c3cc(C(=O)N(C)C)n(Cc4cccc5ccccc45)c3C[C@H]2CN1C(=O)c1ccccc1`, the compound was called inactive in experiment [1] and in experiment [2].

For the compound `COC(=O)[C@@]1(Cc2ccc(F)cc2)[C@H]2c3cc(C(=O)N(C)C)n(Cc4ccc(O)c(OC)c4)c3C[C@H]2CN1C(=O)c1ccccc1`, the compound was classed as inactive in experiment [1] and in experiment [2].

For `COC(=O)[C@@H]1C[C@H]1[C@@H](N)c1ccccc1`, the compound was classed as inactive in experiment [1] and in experiment [2].

With `COC(=O)[C@@]1(Cc2ccccc2)[C@H]2c3cc(C(=O)N(C)C)n(Cc4ccccn4)c3C[C@H]2CN1C(=O)c1ccccc1`, the compound was classed as inactive in experiment [1] and in experiment [2].

On to `COC(=O)[C@@]1(Cc2ccc(OC)cc2)[C@H]2c3cc(C(=O)N(C)C)n(CCc4ccccn4)c3C[C@H]2CN1C(=O)c1ccccc1`, for which the outcome in experiment [1] and in experiment [2] was inactive.

In the case of `COC(=O)[C@@]1(Cc2ccccc2)[C@H]2c3cc(C(=O)N(C)C)n(Cc4nc5ccccc5[nH]4)c3C[C@H]2CN1C(=O)c1ccccc1`, the compound was classed as inactive in experiment [1] and in experiment [2].

For the compound `CCc1c2c(nc3ccc(OC)cc13)OC(C)C2` (stereo unspecified), the outcome in experiment [1] and in experiment [2] was inactive.

For the compound `COC(=O)[C@@]1(Cc2ccc(F)cc2)[C@H]2c3cc(C(=O)N(C)C)n(CCN4CCOCC4)c3C[C@H]2CN1C(=O)c1ccccc1`, the outcome in experiment [1] and in experiment [2] was inactive.

Take `CCC/C=C(\CCC)C(NS(C)(=O)=O)c1ccccc1` (stereo unspecified): the compound was classed as inactive in experiment [1] and in experiment [2]. In experiment [3], the Potency result was “inactive”. Moreover, the Potency in experiment [4] is 7.94 µM (active).

`COC(=O)[C@@]1(Cc2ccccc2)[C@H]2c3cc(C(=O)N(C)C)n(Cc4ccccc4)c3C[C@H]2CN1C(=O)c1ccccc1`: the call in experiment [1] and in experiment [2] was inactive.

Take `CCCC[C@@H]1C[C@H]1C(NC(=O)c1cccnc1)c1ccc(-c2ccccc2)cc1` (stereo partly specified): in experiment [1], the call was inactive. For the same compound, the Potency in experiment [5] was 5.01 µM (active). Also, the Potency entry in experiment [3] was “inactive”.

On to `COC(=O)[C@@]1(Cc2ccc(OC)cc2)[C@H]2c3cc(C(=O)N(C)C)n(Cc4ccc(O)c(OC)c4)c3C[C@H]2CN1C(=O)c1ccccc1`, for which the compound was classed as inactive in experiment [1] and in experiment [2].

As to `COC(=O)[C@@]1(Cc2ccc(F)cc2)[C@H]2c3cc(C(=O)N4CCCC4)n(Cc4ccc(C(F)(F)F)nc4)c3C[C@H]2CN1C(=O)c1ccccc1`, the call in experiment [1] and in experiment [2] was inactive.

`C[C@H](CO)NC(=O)[C@H](C)[C@H]1C[C@]1(C)[C@H](NC(=O)OCc1ccccc1)c1ccccc1`: the result in experiment [1] and in experiment [2] was inactive. Besides, the Potency in experiment [6] was 3.98 µM (active); in experiment [4] it was 0.631 µM (active). The Potency result in experiment [3] is “inactive”.

As to `COC(=O)[C@H]1C[C@@H]1[C@H](N)c1ccccc1`, the compound was classed as inactive in experiment [1] and in experiment [2].

On to `COC(=O)[C@@]1(Cc2ccc(OC)cc2)[C@@H]2[C@@H](CC(=O)[C@H]2CC(=O)C(=O)N(C)C)CN1C(=O)c1ccccc1`, for which the compound was classed as inactive in experiment [1] and in experiment [2]. Besides, in experiment [3], the Potency result is “inactive”.

As for `COC(=O)[C@@]1(Cc2ccc(OC)cc2)[C@H]2c3cc(C(=O)N(C)C)n(CCF)c3C[C@H]2CN1C(=O)c1ccccc1`, the outcome in experiment [1] and in experiment [2] was inactive.

On to `COC(=O)[C@@]1(Cc2ccc(F)cc2)[C@H]2c3cc(C(=O)N4CCCC4)n(CCc4c[nH]c5cc(F)ccc45)c3C[C@H]2CN1C(=O)c1ccccc1`, for which the compound was called inactive in experiment [1] and in experiment [2].

In the case of `Cc1c2c(nc3ccccc13)OCC2`, the result in experiment [1] and in experiment [2] was inactive.

For the compound `C[C@@H](C(=O)Nc1ccc2ccccc2c1)[C@H]1C[C@]1(C)[C@H](NC(=O)c1ccccc1)c1ccccc1`, the result in experiment [1] and in experiment [2] was inactive.

For `COC(=O)[C@@]1(Cc2ccccc2)[C@H]2c3cc(C(=O)N(C)C)n(C[C@H](O)CO)c3C[C@H]2CN1C(=O)c1ccccc1`, the compound was classed as inactive in experiment [1] and in experiment [2].

Regarding `COC(=O)c1ccc(C(NC(=O)OCc2ccccc2)/C(=C/[C@@H](C)C(=O)NCc2cc(C)n(C)n2)c2cccnc2)cc1` (stereo partly specified), the result in experiment [1] was inactive. Also, the Potency result in experiment [6] is “inactive”.

As for `COC(=O)[C@@]1(Cc2ccc(F)cc2)[C@H]2c3cc(C(=O)N(C)C)n(Cc4ccc(OC(F)(F)F)cc4)c3C[C@H]2CN1C(=O)c1ccccc1`, the outcome in experiment [1] and in experiment [2] was inactive.

Consider `Cc1ccc(CNC(=O)[C@H](C)[C@H]2C[C@]2(C)[C@H](NC(=O)OCc2ccccc2)c2ccccc2)c(F)c1F`, for which the call in experiment [1] and in experiment [2] was inactive.

For the compound `COC(=O)[C@@]1(Cc2ccccc2)[C@H]2c3cc(C(=O)N4CCCC4)n(Cc4ccccc4)c3C[C@H]2CN1C(=O)c1ccccc1`, the compound was classed as inactive in experiment [1] and in experiment [2].

Turning to `COC(=O)[C@@]1(Cc2ccccc2)[C@H]2c3cc(C(=O)N(C)C)n(Cc4c(CO)[nH]cc(C)c4=O)c3C[C@H]2CN1C(=O)c1ccccc1`, the compound was classed as inactive in experiment [1] and in experiment [2]. The results for the Potency in experiment [5], in experiment [6] and in experiment [4] were 0.631 µM (active), 1.58 µM (active) and 3.16 µM (active), respectively. Moreover, in experiment [3], the Potency result is “inactive”.
